From PubChem BioAssay (NCATS)
Values joined by “and” are separate entries in the source; they are usually repeats but may differ in a detail not shown here. Equal values may be shown once. Results filed as inconclusive are left out. A call without a number means that no potency is given here. A number with no mark means an inactive call. Active and inactive are the calls of the source. Calls come from the whole dose curve; as a rule, active = well fitted inhibition curve with a large enough effect; inconclusive = small, poorly fitted or top-dose-only effect; inactive = flat fitted curve, though single readings scatter.

What was measured:
[1] = target: Calcium and integrin-binding protein 1 (Homo sapiens) (UniProt Q99828); assay: Primary qHTS for Identification of Calcium Integrin Binding Protein 1 (CIB1) Competitor (AID 1508620);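 note: GST tagged CIB1 binding a fluorescein labelled alphaIIb integrin peptide tracer; top concentration of the series differs between compounds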
Chain of Calcium and integrin-binding protein 1 (Homo sapiens) (Q99828 whole entry, looked up): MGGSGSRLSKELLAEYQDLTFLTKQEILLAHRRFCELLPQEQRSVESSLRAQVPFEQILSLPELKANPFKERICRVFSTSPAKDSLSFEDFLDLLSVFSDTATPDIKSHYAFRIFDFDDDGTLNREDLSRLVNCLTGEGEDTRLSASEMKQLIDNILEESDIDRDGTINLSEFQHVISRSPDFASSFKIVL
Procedure, shortened: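 CIB1-GST (1 uM final) and compound incubated 15 min at room temperature before adding FITC-alphaIIb peptide tracer (100 nM final). Competition for binding read by fluorescence polarization (ex 480, em 540) after another 15 min at room temperature.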

[2] = Primary qHTS for inhibitors of nuclear receptor binding SET domain protein 2 (NSD2) in an isogenic RCH-ACV NSD2 p.E1099K mutant (9B) (AID 1645876); note: nearly all actives have a fitted effect of over 70% in size; note: potency is the fitted concentration of half-maximal effect

O=C(OCC1=CC(O)C2C=CO[C@@H](O[C@@H]3O[C@H](CO)[C@@H](O)[C@H](O)[C@H]3O)C12)c1ccccc1 (stereo not given in full)
Potency [1]: inactive | Potency [2]: inactive

C/C(=C\CCC1(C)C2CCC(C2)C1(C)O)C(=O)O (stereo not given)
Potency [1]: inactive | Potency [2]: inactive

CC(C)c1ccc2c(c1)C(=O)CC1[C@@](C)(C(=O)O)CCC[C@]21C (stereo not given in full)
Potency [1]: inactive | Potency [2]: inactive

CO/N=C(/C(=O)N[C@@H]1C(=O)N2C(C(=O)O)=C(Cn3ccc(=N)n3CCO)CS[C@H]12)c1csc(N)n1
Potency [1]: inactive | Potency [2]: inactive

CC(C)c1ccc(CO)cc1O[C@@H]1O[C@H](CO)[C@@H](O)[C@H](O)[C@H]1O
Potency [1]: inactive | Potency [2]: inactive

CC1(C)CC[C@]2(C(=O)O[C@@H]3O[C@H](CO)[C@@H](O)[C@H](O)[C@H]3O)CC[C@]3(C)C(=CCC4[C@@]5(C)C[C@@H](O)[C@H](O)[C@](C)(C(=O)O)C5CC[C@]43C)C2C1O (stereo not given in full)
Potency [1]: inactive | Potency [2]: inactive

COC(=O)C1=C2Nc3ccccc3C23CCN2CCCC(C(C)O)(C1)C23 (stereo not given)
Potency [1]: inactive | Potency [2]: inactive

CC(=O)c1c(O)cc(O[C@@H]2O[C@H](CO)[C@@H](O)[C@H](O)[C@H]2O)cc1O
Potency [1]: inactive | Potency [2]: inactive

CC1CCC2(CO)C(C(=O)O)=CCCC2C1(C)CCc1ccoc1 (stereo not given)
Potency [1]: inactive | Potency [2]: inactive

CC1=C(C(=O)O[C@@H]2O[C@H](COC3OCC(O)C(O)C3O)[C@@H](O)[C@H](O)[C@H]2O)C(C)(C)CCC1 (stereo not given in full)
Potency [1]: inactive | Potency [2]: inactive

CC(=O)OC1CC2C3(C)CCC(OC(=O)CC(=O)O)C(C)(C)C3CCC2(C)C2(C)CCC(C3(C)CCC(=O)O3)C12 (stereo not given)
Potency [1]: inactive | Potency [2]: inactive

COC(=O)CC(O)CC(O)/C=C/c1c(C)ccc2c1C(O)CC(C)C2 (stereo not given)
Potency [1]: inactive | Potency [2]: inactive

C=C1C[C@]23C[C@H]1CC[C@H]2[C@@]12CC[C@H](O)[C@@](C)(C(=O)O1)[C@H]2[C@@H]3C(=O)O
Potency [1]: inactive | Potency [2]: inactive

C/C=C/c1cc(OC)c2c(c1)[C@@H](C)[C@@H](c1ccc(O)c(OC)c1)O2
Potency [1]: inactive | Potency [2]: 8980 nM (active)

CCC1C(=O)OC23C=C[C@@H]4C(C(=O)O)=CO[C@H](O[C@@H]12)[C@@H]43 (stereo not given in full)
Potency [1]: inactive | Potency [2]: 25800 nM (active)

CC(C)c1cc(C(=O)N2CC[C@@H](NC(=O)C3CC3)C2)n[nH]1
Potency [1]: inactive | Potency [2]: inactive

CC1=CC(=O)CC(C)(C)[C@@]1(O)CC[C@@H](C)O[C@@H]1O[C@H](CO)[C@@H](O)[C@H](O)[C@H]1O
Potency [1]: inactive | Potency [2]: inactive

COC1CC(OC2CCC3(C)C(=CCC4C3C(OC(C)=O)C(OC(=O)/C=C/c3ccccc3)C3(C)C(C(C)O)CCC43O)C2)OC(C)C1OC1CC(OC)C(OC2OC(C)C(OC3OC(CO)C(O)C(O)C3O)C(OC)C2O)C(C)O1 (stereo not given)
activity change, negative = inhibition [1]: -8.58% [at 12.4 µM] | activity change, negative = viability loss [2]: -12.2% [at 9.23 µM]

CC(=O)O[C@H]1CC(C)(C)CC2[C@@]13[C@H](O)C[C@]1(C)[C@@]2(CCC2[C@@]4(C)CC[C@H](O[C@@H]5OC[C@H](O[C@@H]6O[C@H](CO)[C@@H](O)[C@H](O)[C@H]6O[C@@H]6OC[C@@H](O)[C@H](O)[C@H]6O)[C@H](O)[C@H]5O[C@@H]5O[C@H](CO)[C@@H](O)[C@H](O)[C@H]5O)C(C)(C)C4CC[C@]21C)O[C@@H]3O (stereo not given in full)
Potency [1]: inactive | Potency [2]: 346 nM (active)

CC1=CC(=O)CC(C)(CO)C1(O)/C=C/C(C)O[C@@H]1O[C@H](CO)[C@@H](O)[C@H](O)[C@H]1O (stereo not given in full)
Potency [1]: inactive | Potency [2]: inactive

CC(=O)OC[C@]12[C@H](OC(C)=O)C(=O)[C@@H]3[C@@H](OC(C)=O)[C@@]14O[C@@]3(C)COC(=O)c1cccnc1[C@@H](C)[C@H](C)C(=O)O[C@@H]([C@H](O)[C@@H]2OC(C)=O)[C@]4(C)O
Potency [1]: inactive | Potency [2]: inactive

CC(=O)OC1CC2(C)C3=CCC4(C)C5C(O)C(O)C(C(C)C)C5(C)CCC4(C)C3CCC2C(C)(C)C1OC1OC(CO)C(O)C(O)C1O (stereo not given)
Potency [1]: inactive | Potency [2]: inactive

O=C(O)/C=C/c1cc2c(cc1O[C@@H]1O[C@H](CO)[C@@H](O)[C@H](O)[C@H]1O)OCO2
Potency [1]: inactive | Potency [2]: inactive

CN(C)C/C=C/C(=O)Nc1cccc(C(=O)Nc2cccc(Nc3ncc(Cl)c(-c4c[nH]c5ccccc45)n3)c2)c1
Potency [1]: inactive | Potency [2]: 64.9 nM (active) and 148 nM (active)

CC/C=C\CCO[C@@H]1O[C@H](CO)[C@@H](O)[C@H](O)[C@H]1O
Potency [1]: inactive | Potency [2]: inactive

C=C[C@H]1C(O[C@@H]2O[C@H](CO)[C@@H](O)[C@H](O)[C@H]2O)OC=C2C(=O)N3CCc4c([nH]c5ccccc45)[C@H]3C[C@H]21 (stereo not given in full)
Potency [1]: inactive | Potency [2]: inactive

COc1cc(O)cc(/C=C/c2ccc(O[C@@H]3O[C@H](CO)[C@@H](O)[C@H](O)[C@H]3O)cc2)c1
Potency [1]: inactive | Potency [2]: 8930 nM (active)

CC1=C(CCC(C)O[C@@H]2O[C@H](CO)[C@@H](O)[C@H](O)[C@H]2O)C(C)(C)CCC1=O (stereo not given in full)
Potency [1]: inactive | Potency [2]: inactive

CNC12CC3C[C@@](C)(C1)C[C@](C)(C3)C2
Potency [1]: inactive | Potency [2]: inactive

C[C@@H]1O[C@@H](O[C@H]2[C@H](O[C@H]3[C@H](O[C@H]4CC[C@@]5(C)C(CC[C@]6(C)C5CC=C5[C@@H]7CC(C)(C)CC[C@]7(C(=O)O[C@@H]7O[C@H](CO)[C@@H](O[C@@H]8O[C@@H](C)[C@H](O)[C@@H](O)[C@H]8O)[C@H](O)[C@H]7O)CC[C@]56C)C4(C)C)OC[C@H](O)[C@@H]3O)O[C@H](CO)[C@@H](O)[C@@H]2O)[C@H](O)[C@H](O)[C@H]1O (stereo not given in full)
activity change, negative = inhibition [1]: -0.624% [at 12.4 µM] | activity change, negative = viability loss [2]: -8.33% [at 9.23 µM]

CC1=C(C(=O)O)/C(=C/CO[C@@H]2O[C@H](COC(=O)/C=C/c3ccc(O)cc3)[C@@H](O)[C@H](O)[C@H]2O)C(O)C1 (stereo not given in full)
Potency [1]: inactive | Potency [2]: inactive

O=C(O)c1ccc(CN2CCC(CN[C@@H]3C[C@H]3c3ccccc3)CC2)cc1
Potency [1]: inactive | Potency [2]: inactive

COC1=CC(=O)CC(C)C12Oc1cc(OC)cc(O)c1C2=O (stereo not given)
Potency [1]: inactive | Potency [2]: inactive

COCC1OC(OC(C)(C)C2CCC3(C)C=C(C4CCC5C4(C)CC(O)C4OC(C(C)(C)OC6OC(CO)C(O)C(O)C6NC(C)=O)CCC45C)CCC3O2)C(NC(C)=O)C(O)C1O (stereo not given)
Potency [1]: inactive | activity change, negative = viability loss [2]: 1.46% [at 9.23 µM]

Cc1cc(C)cc(C(=O)NOCCCCCC(=O)NO)c1
Potency [1]: inactive | Potency [2]: 515 nM (active)

CO[C@H]1C[C@@H]2CC[C@@H](C)[C@@](O)(O2)C(=O)C(=O)N2CCCC[C@H]2C(=O)O[C@H]([C@H](C)C[C@@H]2CC[C@@H](OP(C)(C)=O)[C@H](OC)C2)CC(=O)[C@H](C)/C=C(\C)[C@@H](O)[C@@H](OC)C(=O)[C@H](C)C[C@H](C)/C=C/C=C/C=C/1C
Potency [1]: inactive | Potency [2]: 11.8 nM (active)

C/C=C(\C)C(=O)O[C@@H]1CC2[C@@H](CC=C3C[C@@H](O[C@H]4C[C@H](OC)[C@H](O[C@H]5C[C@H](OC)[C@H](O[C@@H]6O[C@H](C)[C@@H](O[C@H]7C[C@H](OC)[C@H](O[C@@H]8O[C@H](CO)[C@@H](O)[C@H](O)[C@H]8O)[C@@H](C)O7)[C@H](OC)[C@H]6O)[C@@H](C)O5)[C@@H](C)O4)CC[C@@]32C)[C@@]2(O)CC[C@H](C(C)=O)[C@@]12C (stereo not given in full)
activity change, negative = inhibition [1]: 2.76% [at 12.4 µM] | activity change, negative = viability loss [2]: -8.77% [at 9.23 µM]

CC(=O)OC1C(=O)C2(C)C(O)CC3OCC3(OC(C)=O)C2C(OC(=O)c2ccccc2)C2(O)CC(OC(=O)C(O)C(NC(=O)c3ccccc3)c3ccccc3)C(C)=C1C2(C)C (stereo not given)
Potency [1]: inactive | Potency [2]: 5.2 nM (active)

C=C1CN(Cc2ccc(C(=O)Nc3ccccc3N)cc2)C(=O)c2ccccc21
Potency [1]: inactive | Potency [2]: 230 nM (active)

C[C@@H]1O[C@@H](O[C@H]2[C@H](O)[C@@H](C(=O)O)O[C@@H](O[C@H]3CC[C@@]4(C)C(CC[C@]5(C)C4CC=C4C6CC(C)(C)CC[C@]6(C(=O)O)CC[C@]45C)C3(C)C)[C@@H]2O[C@@H]2OC[C@@H](O)[C@H](O)[C@H]2O)[C@H](O)[C@H](O)[C@H]1O (stereo not given in full)
Potency [1]: inactive | outcome [2]: inactive [at 9.23 µM]

CC1(C)CC2=C3C=CC4C5(C)CCC(O)C(C)(C)C5CCC4(C)C3(C)CCC2(C)C(O)C1 (stereo not given)
Potency [1]: inactive | Potency [2]: inactive

C[C@]12C=C[C@@]3(CCC4[C@](C)(CO)CCC[C@@]4(C)C3CC1)C2 (stereo not given in full)
Potency [1]: inactive | Potency [2]: inactive

CC1(c2nc3c(C(N)=O)cccc3[nH]2)CCCN1 (stereo not given)
Potency [1]: inactive | Potency [2]: inactive

C=C1CCC2C(C)(C)C(O)CCC2(C)C1CCC(C)CCOC(C)=O (stereo not given)
Potency [1]: inactive | Potency [2]: inactive

C[C@H](N)C(=O)N[C@@H](Cc1ccc(O)cc1)C(=O)N1CCC[C@H]1C(=O)NCC(=O)N[C@@H](CCCCN)C(=O)N[C@@H](Cc1ccccc1)C(N)=O
Potency [1]: inactive | activity change, negative = viability loss [2]: 0.961% [at 9.23 µM]
